# Source: PubChem BioAssay AID1159580 (chemical genetic matrix, 2015)
# In all, about 5,500 compounds went through this assay and about 2,000 (36%) were called active. About 18% were inconclusive and are not listed. The list shows a part of the results. Values without a mark were called inactive. No stated cut-off is given here; in the data, active means normalized growth mostly below about 0.91 (no sharp cut-off); inconclusive means no clear call, values can overlap the other calls; inactive means mostly above about 0.92.
# Test: chemical genetic growth profiling, strain panel (AID 1159580);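 further: tested at 20 µM; growth read once vehicle control cultures reached saturation at 30 °C; 1 = growth at the plate median or of vehicle wells; lower values mean less growth of the strain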
# Settings: S. cerevisiae deletion strains, growth OD
compound,measurement,setting,value
COc1ccc(/C=C/c2cc(O)cc(O)c2)cc1,normalized growth,"locus YJR043C, strain POL32, hits give low values",0.788 (active)
same,normalized growth,"locus YJR066W, strain TOR1, hits give low values",0.995
same,normalized growth,"locus YKL009W, strain mrt4, hits give low values",0.87 (active)
same,normalized growth,"locus YKL068W, hits give low values",0.982
same,normalized growth,"locus YKL085W, strain MDH1 (second series), hits give low values",0.946
same,normalized growth,"locus YKL085W, strain MDH1, hits give low values",0.946
same,normalized growth,"locus YKL160W, strain elf1, hits give low values",0.996
same,normalized growth,"locus YKR001C, strain vps1, hits give low values",0.608 (active)
same,normalized growth,"locus YKR026C, strain gcn3, hits give low values",1
same,normalized growth,"locus YKR091W, strain srl3, hits give low values",1
same,normalized growth,"locus YLL001W, strain dnm1, hits give low values",0.997
same,normalized growth,"locus YLL026W, hits give low values",1.01
same,normalized growth,"locus YLL041C, strain sdh2, hits give low values",1.01
same,normalized growth,"locus YLR027C, strain aat2, hits give low values",1
same,normalized growth,"locus YLR039C, strain RIC1, hits give low values",0.815
same,normalized growth,"locus YLR058C, strain SHM2, hits give low values",0.931
same,normalized growth,"locus YLR102C, strain apc9, hits give low values",0.966
same,normalized growth,"locus YLR113W, strain HOG1, hits give low values",0.966
same,normalized growth,"locus YLR221C, strain rsa3, hits give low values",0.999
same,normalized growth,"locus YLR258W, strain gsy2, hits give low values",0.996
same,normalized growth,"locus YLR262C, strain YPT6 (second series), hits give low values",0.991
same,normalized growth,"locus YLR262C, strain YPT6, hits give low values",0.686
same,normalized growth,"locus YLR268W, strain sec22, hits give low values",0.872 (active)
same,normalized growth,"locus YLR320W, strain mms22, hits give low values",0.991
same,normalized growth,"locus YLR330W, strain CHS5, hits give low values",0.84 (active)
same,normalized growth,"locus YLR342W, strain FKS1 (second series), hits give low values",0.785 (active)
same,normalized growth,"locus YLR342W, strain FKS1, hits give low values",1
same,normalized growth,"locus YLR357W, strain rsc2, hits give low values",0.95
same,normalized growth,"locus YLR370C, strain arc18, hits give low values",1.01
same,normalized growth,"locus YLR371W, strain rom2, hits give low values",0.793 (active)
same,normalized growth,"locus YLR384C, strain iki3, hits give low values",1.01
same,normalized growth,"locus YLR418C, strain cdc73, hits give low values",0.583 (active)
same,normalized growth,"locus YML016C, strain PPZ1, hits give low values",0.964
same,normalized growth,"locus YML032C, strain rad52, hits give low values",0.886 (active)
same,normalized growth,"locus YML120C, strain ndi1, hits give low values",0.997
same,normalized growth,"locus YML124C, strain tub3, hits give low values",0.972
same,normalized growth,"locus YMR058W, strain fet3, hits give low values",1
same,normalized growth,"locus YMR078C, strain ctf18, hits give low values",0.967
same,normalized growth,"locus YMR125W, strain sto1, hits give low values",1.01
same,normalized growth,"locus YMR129W, hits give low values",1.01
same,normalized growth,"locus YMR205C, strain PFK2, hits give low values",0.995
same,normalized growth,"locus YMR223W, strain ubp8, hits give low values",0.89 (active)
same,normalized growth,"locus YMR231W, strain pep5, hits give low values",0.992
same,normalized growth,"locus YMR263W, strain SAP30, hits give low values",0.883 (active)
same,normalized growth,"locus YMR307W, strain GAS1, hits give low values",0.663
same,normalized growth,"locus YNL067W, strain RPL9B, hits give low values",0.908
same,normalized growth,"locus YNL071W, strain lat1, hits give low values",1
same,normalized growth,"locus YNL153C, strain GIM3, hits give low values",0.931
same,normalized growth,"locus YNL183C, strain NPR1, hits give low values",0.977
same,normalized growth,"locus YNL209W, strain ssb2, hits give low values",1.01
same,normalized growth,"locus YNL233W, strain BNI4, hits give low values",0.823 (active)
same,normalized growth,"locus YNL248C, strain rpa49, hits give low values",0.999
same,normalized growth,"locus YNL250W, strain rad50, hits give low values",0.961
same,normalized growth,"locus YNL271C, strain bni1, hits give low values",0.945
same,normalized growth,"locus YNL298W, strain CLA4, hits give low values",0.928
same,normalized growth,"locus YNL307C, strain MCK1, hits give low values",0.857 (active)
same,normalized growth,"locus YNL322C, strain KRE1 (second series), hits give low values",1.01
same,normalized growth,"locus YNL322C, strain KRE1, hits give low values",0.945
same,normalized growth,"locus YNR049C, strain mso1, hits give low values",1.02
same,normalized growth,"locus YNR052C, strain pop2, hits give low values",0.914 (active)
same,normalized growth,"locus YOL012C, strain htz1",0.771
same,normalized growth,"locus YOL147C, strain pex11, hits give low values",0.868 (active)
same,normalized growth,"locus YOR001W, strain rrp6, hits give low values",1
same,normalized growth,"locus YOR061W, strain CKA2, hits give low values",0.941
same,normalized growth,"locus YOR069W, strain VPS5, hits give low values",0.927
same,normalized growth,"locus YOR070C, strain gyp1, hits give low values",1
same,normalized growth,"locus YOR080W, strain dia2, hits give low values",1
same,normalized growth,"locus YOR083W, strain WHI5, hits give low values",0.994
same,normalized growth,"locus YOR106W, strain vam3, hits give low values",0.956
same,normalized growth,"locus YOR136W, strain idh2, hits give low values",0.936
same,normalized growth,"locus YOR144C, strain elg1, hits give low values",0.932 (active)
same,normalized growth,"locus YOR184W, strain ser1, hits give low values",0.623 (active)
same,normalized growth,"locus YOR231W, strain MKK1, hits give low values",0.991
same,normalized growth,"locus YOR265W, strain rbl2, hits give low values",1.02
same,normalized growth,"locus YOR270C, strain vph1, hits give low values",0.998
same,normalized growth,"locus YOR290C, strain snf2, hits give low values",0.995
same,normalized growth,"locus YOR316C, strain cot1, hits give low values",0.961
same,normalized growth,"locus YPL051W, strain arl3, hits give low values",0.973
same,normalized growth,"locus YPL078C, strain atp4, hits give low values",0.998
same,normalized growth,"locus YPL106C, strain sse1, hits give low values",0.996
same,normalized growth,"locus YPL240C, strain hsp82, hits give low values",1.01
same,normalized growth,"locus YPL241C, strain CIN2, hits give low values",0.973
same,normalized growth,"locus YPL256C, strain CLN2, hits give low values",1.05
same,normalized growth,"locus YPR119W, strain clb2, hits give low values",0.964
same,normalized growth,"locus YPR141C, strain kar3, hits give low values",0.977
same,normalized growth,"locus YPR163C, strain tif3, hits give low values",0.842 (active)
same,normalized growth,"locus YPR167C, strain met16, hits give low values",0.969
same,normalized growth,"strain wtn01, hits give low values",0.838 (active)
